Assay [1] can be described thus: qHTS assay to identify small molecule antagonists of the androgen receptor (AR) signaling pathway using the MDA cell line in the presence of 0.5 nM R1881 - cell viability counter screen (AID 1259242). Also: nearly all actives have a fitted effect of over 45% in size. Put shortly: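 Viability of MDA-kb2 cells was multiplexed with the luciferase AR readout; after 16 hr with compounds and R1881 at 0.5 nM final, CellTiter-Fluor fluorescence was recorded.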

The target of assay [2] is Androgen receptor (Homo sapiens) (UniProt P10275). In words: qHTS assay to identify small molecule antagonists of the androgen receptor (AR) signaling pathway using the MDA cell line in the presence of 0.5 nM R1881 (AID 1259243). Also: nearly all actives have a fitted effect of over 50% in size. Also: potency is read from the fitted curve at half-maximal effect. In short, it runs like this: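 Reporter cells cultured without CO2 receive test chemicals, then 0.5 nM R1881 final; after 16 hr at 37C, ONE-Glo is added and light output recorded.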
Sequence of Androgen receptor (Homo sapiens) (P10275 whole entry, looked up): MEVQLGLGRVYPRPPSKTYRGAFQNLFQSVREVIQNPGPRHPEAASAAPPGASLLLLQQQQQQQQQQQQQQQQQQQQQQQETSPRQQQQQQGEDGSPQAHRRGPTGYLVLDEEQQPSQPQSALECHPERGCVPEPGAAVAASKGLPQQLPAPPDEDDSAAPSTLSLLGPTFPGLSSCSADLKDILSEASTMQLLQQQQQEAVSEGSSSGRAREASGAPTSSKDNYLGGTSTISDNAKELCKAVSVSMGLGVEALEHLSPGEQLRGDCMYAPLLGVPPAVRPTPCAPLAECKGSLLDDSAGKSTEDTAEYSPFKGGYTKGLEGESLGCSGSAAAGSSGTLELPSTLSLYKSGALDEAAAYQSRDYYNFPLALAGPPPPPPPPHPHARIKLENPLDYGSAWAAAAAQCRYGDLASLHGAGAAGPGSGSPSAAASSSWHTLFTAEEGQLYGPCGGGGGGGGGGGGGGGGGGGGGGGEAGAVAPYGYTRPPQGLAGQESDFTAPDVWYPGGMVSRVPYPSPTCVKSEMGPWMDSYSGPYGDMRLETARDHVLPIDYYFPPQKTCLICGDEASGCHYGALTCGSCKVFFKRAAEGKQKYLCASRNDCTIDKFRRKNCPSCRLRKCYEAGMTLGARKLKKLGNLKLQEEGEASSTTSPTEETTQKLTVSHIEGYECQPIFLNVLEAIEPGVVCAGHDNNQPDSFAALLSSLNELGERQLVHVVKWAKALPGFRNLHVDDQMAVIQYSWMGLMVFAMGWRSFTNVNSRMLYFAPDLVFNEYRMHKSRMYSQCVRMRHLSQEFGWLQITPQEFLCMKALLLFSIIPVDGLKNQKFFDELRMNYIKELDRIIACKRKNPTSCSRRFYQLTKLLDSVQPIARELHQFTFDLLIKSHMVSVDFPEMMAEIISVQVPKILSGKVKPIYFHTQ

The target in assay [3] is Estrogen receptor (Homo sapiens) (UniProt P03372). In words: qHTS assay to identify small molecule antagonists of the estrogen receptor alpha (ER-alpha) signaling pathway using the BG1 cell line in the presence of 0.1 nM 17-beta-estradiol (AID 1259244). Also: nearly all actives have a fitted effect of over 50% in size. Put shortly:
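Estradiol at 0.1 nM (final) stimulates the endogenous ER-alpha of VM7Luc4E2 cells carrying an ERE-driven luciferase; compounds are co-incubated 22 h at 37C and luciferase output quantified by luminescence.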

Assay [4] can be described thus: qHTS assay to identify small molecule HDAC inhibitors (AID 1259364).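 Also: wild-type HCT-116 cells with endogenous class I/II HDAC activity; top concentration of the series differs between compounds; nearly all actives have a fitted effect of over 45% in size.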 Put shortly:
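Read-out: luminescence of HDAC-Glo I/II reagent, 30 min RT, reflecting class I/II deacetylase activity in whole HCT-116 cells pre-exposed 2 h to DMSO-dissolved compounds.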

The nature of assay [5]: qHTS assay to identify small molecule HDAC inhibitors - cell viability counter screen (AID 1259365). Also: series mostly up to about 92 µM; nearly all actives have a fitted effect of over 50% in size. Put shortly: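 Following a 2hr exposure of overnight-plated wild-type HCT-116 cells to DMSO-delivered compounds, CellTiter-Glo was added and luminescence recorded after 30min at room temperature.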
The nature of assay [6]: qHTS assay to identify small molecule agonists of the sonic hedgehog signaling (Shh) pathway - cell viability counter screen (AID 1259366). Also: nearly all actives have a fitted effect of over 50% in size. Put shortly: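 After a 4hr attachment at 37C, NIH/3T3 cells bearing an integrated Gli1-driven luciferase reporter were dosed with compounds. Treatment lasted 24hr, with the final hour including CellTiter-Fluor for a fluorescence viability measurement.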

Assay [7] is described as follows: qHTS assay to identify small molecule antagonists of the sonic hedgehog signaling (Shh) pathway - cell viability counter screen (AID 1259367). Also: nearly all actives have a fitted effect of over 55% in size. Also: potency is read from the fitted curve at half-maximal effect. In short, it runs like this:
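NIH/3T3-derived Gli1-Luc reporter cells (2,000 per well) rested 4 hr at 37 C, then received DMSO compounds plus conditioned medium. After 23 hr of treatment, CellTiter-Fluor was added for 1 hr at 37C and fluorescence read.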

Assay [8] is described as follows: qHTS assay to identify small molecule agonists of the sonic hedgehog signaling (Shh) pathway (AID 1259368; calls by dose curve;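 also: NIH/3T3-derived 3T3Gli1-Luc cells carrying a stable Gli1-driven firefly luciferase reporter; series mostly up to about 92 µM; nearly all actives have a fitted effect of over 15% in size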). In short, it runs like this:
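A Gli1 transcriptional response element controlled firefly luciferase in 3T3Gli1-Luc cells. Compounds and a positive control were added 4 hr after plating, and cells were incubated a further 24 hr at 37 C before luminescence detection.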

Assay [9] concerns the target Estrogen receptor beta (Homo sapiens) (UniProt Q92731). In words: qHTS assay to identify small molecule antagonists of the estrogen receptor beta (ER-beta) signaling pathway (AID 1259378; active = well fitted inhibition curve with a large enough effect in the signal ratio in the repeat runs, not every such curve was filed as active; the % refers to the signal ratio). Put shortly: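 ER-beta-UAS-bla HEK293T (GripTite) cells in 2% charcoal-stripped FBS medium were preincubated 6 hr at 37C, dosed with compound, then stimulated with 1 nM E2 (final) for 16 hr; beta-lactamase reporter read by B/G FRET fluorescence after 2 hr substrate loading.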

The nature of assay [10]: qHTS assay to identify small molecule agonists of the androgen receptor (AR) signaling pathway in the presence of an antagonist - cell viability counter screen (AID 1259379).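 Also: MDA-kb2 human breast cancer cells carrying an MMTV luciferase reporter; series mostly up to about 92 µM; nearly all actives have a fitted effect of over 25% in size.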 In short, it runs like this: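 Seed MDA-kb2 at 3,000 cells/well; incubate 5 hr, 37C, 0% CO2. Add nilutamide to 3.0uM final, then pin compounds at 15 concentrations. Incubate 16 hr. Add CellTiter-Fluor at 15 hr, read fluorescence after 1 hr.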

For assay [11], the target named is Androgen receptor (Homo sapiens) (UniProt P10275). In words: qHTS assay to identify small molecule agonists of the androgen receptor (AR) signaling pathway in the presence of an antagonist (AID 1259381; calls by dose curve; also: nearly all actives have a fitted effect of over 15% in size). Put shortly:
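Test compounds at 15 concentrations were incubated for 16hr with MDA-kb2 reporter cells in presence of 3.0uM nilutamide (final). Signal: ONE-Glo luciferase luminescence.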

Assay [12] can be described thus: qHTS assay to identify small molecule antagonists of the estrogen receptor beta (ER-beta) signaling pathway - cell viability counter screen (AID 1259382). Also: series mostly up to about 92 µM; nearly all actives have a fitted effect of over 55% in size. Put shortly:
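In this multiplexed counter screen, cells were seeded at 2,000 per well in medium with 2% charcoal-stripped FBS and incubated 6 hr before compound and 1nM final E2 were added. Sixteen hours later, ATP-based luminescence reported viability.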

Assay [13] addresses Thyrotropin receptor (Homo sapiens) (UniProt P16473). Briefly: qHTS assay to identify small molecule antagonists of the thyroid stimulating hormone receptor (TSHR) signaling pathway (AID 1259385; calls by dose curve; also: nearly all actives have a fitted effect of over 20% in size). Put shortly: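 TSHR-HEK293 cells were plated and held 18 h at 37C/5% CO2, then given compound plus Ro20-1724 and stimulated with TSH at 1.5 ng/mL final. After 30 min at room temperature, cAMP was detected with cAMP-d2/anti-cAMP-cryptate (1 h) by fluorescence.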

A short description of assay [14]: qHTS assay to identify small molecule agonists of the estrogen receptor alpha (ER-alpha) signaling pathway in the presence of an antagonist - cell viability counter screen (AID 1259386).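 Also: series mostly up to about 92 µM; cells exposed to compounds for 22 h at 37 °C before the viability read; nearly all actives have a fitted effect of over 30% in size.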 Put shortly:
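Viability counter screen using VM7Luc4E2 (full-length ER-alpha, four ERE-luciferase). The cells were treated with compounds alongside ICI-182,780 10.0nM for 22hr, and live-cell protease fluorescence was quantified with CellTiter-Fluor.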

The nature of assay [15]: qHTS assay to identify small molecule phospholipidosis (PLD) inducers (AID 1259344; active = well fitted curve in the direction sought with a large enough effect; an effect the other way counts as inactive or inconclusive). Put shortly:
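HepG2 cells on collagen I, attached 4 h at 37 C, were co-treated with compound and LipidTOX Red dye for 24 h at 37 C, then fixed with paraformaldehyde plus Hoechst 33342 and imaged by high-content microscopy for phospholipid accumulation.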

Assay [16] in a line: qHTS assay to identify small molecule agonists of the estrogen receptor beta (ER-beta) signaling pathway - cell viability counter screen (AID 1259380). Also: nearly all actives have a fitted effect of over 30% in size. Also: potency is read from the fitted curve at half-maximal effect. In short, it runs like this: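 CellTiter-Glo read, 30 min RT, same wells as bla assay; cells ER-beta-UAS-bla HEK293T; 16 hr compound, 37C; medium 2% charcoal-stripped FBS.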
Assay [17] is described as follows: qHTS assay to identify small molecule antagonists of the sonic hedgehog signaling (Shh) pathway (AID 1259369; calls by dose curve; also: nearly all actives have a fitted effect of over 45% in size). Put shortly:
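For antagonist detection, the reporter line received test compounds together with conditioned medium, incubated 24hr at 37 C, 5% CO2, then luminescence was recorded following 30min room-temperature luciferase reagent incubation.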

In assay [18] the target is Estrogen receptor beta (Homo sapiens) (UniProt Q92731). In words: qHTS assay to identify small molecule agonists of the estrogen receptor beta (ER-beta) signaling pathway (AID 1259377; active = well fitted activation curve with a large enough effect in the signal ratio in the repeat runs, not every such curve was filed as active; the % refers to the signal ratio). Put shortly:
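In HEK293T cells bearing a UAS-beta-lactamase reporter under ER-beta control, DMSO-delivered compounds were incubated for 16 hr at 37C. Activity was detected as fluorescence 2 hours after LiveBLAzer B/G FRET substrate addition.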

In assay [19] the target is Estrogen receptor (Homo sapiens) (UniProt P03372). In words: qHTS assay to identify small molecule agonists of the estrogen receptor alpha (ER-alpha) signaling pathway in the presence of an antagonist (AID 1259383; calls by dose curve; also: top concentration of the series differs between compounds; nearly all actives have a fitted effect of over 15% in size). In short, it runs like this: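 Stably transfected VM7Luc4E2 reporter cells, kept 5 days in charcoal-stripped serum, received ICI-182,780 at 10.0nM final before compound addition. Following 22hr incubation at 37C and 5% CO2, luciferase signal was read by luminescence.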
Sequence of Estrogen receptor (Homo sapiens) (P03372 whole entry, looked up): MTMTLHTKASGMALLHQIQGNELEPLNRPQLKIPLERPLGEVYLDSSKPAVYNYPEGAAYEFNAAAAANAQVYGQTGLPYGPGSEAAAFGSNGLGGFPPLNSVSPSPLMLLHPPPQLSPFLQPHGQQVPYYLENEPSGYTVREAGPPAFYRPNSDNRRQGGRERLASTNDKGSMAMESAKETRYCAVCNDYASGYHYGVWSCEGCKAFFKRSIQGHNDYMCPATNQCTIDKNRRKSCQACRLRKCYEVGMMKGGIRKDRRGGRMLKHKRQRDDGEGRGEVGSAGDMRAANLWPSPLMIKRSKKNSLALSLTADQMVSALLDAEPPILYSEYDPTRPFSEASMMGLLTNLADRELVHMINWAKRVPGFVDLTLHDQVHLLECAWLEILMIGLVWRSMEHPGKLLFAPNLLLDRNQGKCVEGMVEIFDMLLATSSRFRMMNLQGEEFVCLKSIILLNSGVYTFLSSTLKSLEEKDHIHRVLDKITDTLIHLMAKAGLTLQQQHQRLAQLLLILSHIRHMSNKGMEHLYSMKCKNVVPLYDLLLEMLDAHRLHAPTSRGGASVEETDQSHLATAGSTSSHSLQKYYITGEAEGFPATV

Assay [20] in a line: qHTS assay to identify small molecule agonists or antagonists of the thyroid stimulating hormone receptor (TSHR) signaling pathway - wild type cell line counter screen (AID 1259384; calls by dose curve). In short, it runs like this:
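Wild-type HEK293 cells were plated 18 h at 37 C/5% CO2, pin-dosed with compound plus Ro20-1724 medium, held 30 min at room temperature, then given cAMP-d2 and anti-cAMP-cryptate; fluorescence was read after 1 h. Fifteen concentrations, triplicate.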

Values without a mark were called inactive. Results filed as inconclusive are left out. Active and inactive are the calls of the source. Unless noted, calls follow the shape of the dose curve; as a rule, active = well fitted curve in the direction sought with a large enough effect in the repeat runs; inconclusive = weak or mixed curves; inactive = no such curve, though single readings can be large; an effect the other way counts as inactive or inconclusive.

Outcome and Potency data for eight compounds are collected here from PubChem BioAssay (Tox21).

Sequence of Estrogen receptor beta (Homo sapiens) (Q92731 whole entry, looked up): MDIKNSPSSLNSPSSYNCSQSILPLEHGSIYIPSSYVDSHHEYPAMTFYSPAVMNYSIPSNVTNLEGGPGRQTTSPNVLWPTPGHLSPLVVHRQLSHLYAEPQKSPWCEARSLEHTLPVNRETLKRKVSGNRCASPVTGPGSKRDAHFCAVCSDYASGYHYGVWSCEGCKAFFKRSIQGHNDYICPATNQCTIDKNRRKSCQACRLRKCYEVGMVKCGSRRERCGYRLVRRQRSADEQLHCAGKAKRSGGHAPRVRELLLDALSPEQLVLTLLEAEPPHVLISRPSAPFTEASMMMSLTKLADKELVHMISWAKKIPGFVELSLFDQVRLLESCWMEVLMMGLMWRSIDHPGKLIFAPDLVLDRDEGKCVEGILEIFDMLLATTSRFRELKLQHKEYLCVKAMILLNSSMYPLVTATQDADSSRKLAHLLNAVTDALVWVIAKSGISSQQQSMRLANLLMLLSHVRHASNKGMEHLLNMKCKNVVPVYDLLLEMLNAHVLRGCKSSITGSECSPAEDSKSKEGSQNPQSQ
Sequence of Thyrotropin receptor (Homo sapiens) (P16473 whole entry, looked up): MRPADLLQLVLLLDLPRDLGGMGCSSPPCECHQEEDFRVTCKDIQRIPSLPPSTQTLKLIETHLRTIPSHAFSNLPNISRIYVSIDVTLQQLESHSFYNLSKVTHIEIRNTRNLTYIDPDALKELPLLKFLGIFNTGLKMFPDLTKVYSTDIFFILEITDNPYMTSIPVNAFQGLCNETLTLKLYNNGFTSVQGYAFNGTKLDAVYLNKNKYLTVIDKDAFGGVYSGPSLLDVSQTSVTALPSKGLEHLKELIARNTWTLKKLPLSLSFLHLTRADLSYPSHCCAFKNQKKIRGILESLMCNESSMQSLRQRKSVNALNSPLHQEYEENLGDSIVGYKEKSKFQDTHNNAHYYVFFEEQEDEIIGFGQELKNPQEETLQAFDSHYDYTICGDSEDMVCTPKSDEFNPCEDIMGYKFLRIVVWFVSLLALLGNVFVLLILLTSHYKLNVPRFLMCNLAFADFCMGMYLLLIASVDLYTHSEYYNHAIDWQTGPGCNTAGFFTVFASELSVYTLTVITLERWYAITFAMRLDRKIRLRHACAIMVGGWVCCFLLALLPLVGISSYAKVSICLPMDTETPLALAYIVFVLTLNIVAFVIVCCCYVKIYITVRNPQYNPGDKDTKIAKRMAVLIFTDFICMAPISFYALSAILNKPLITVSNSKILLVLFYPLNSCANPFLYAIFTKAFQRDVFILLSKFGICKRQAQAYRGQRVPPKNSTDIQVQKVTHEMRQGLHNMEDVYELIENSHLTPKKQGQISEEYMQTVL

Take `CC(C(=O)c1ccccc1)N(C)C` (centres undefined): the outcome in [1], in [5] and in [8] was inactive. The Potency entry in assay [2], in assay [3], in assay [4], in assay [6], in assay [7] and in assay [9] was “inactive” each time. Further, the Potency entry in assay [10], in assay [11], in assay [12], in assay [13] and in assay [14] was “inactive” in each case.

In the case of `COc1ccc2c(c1OC)CN1CCc3cc4c(cc3C1C2)OCO4` (centres undefined), the result in assay [1], in assay [15], in assay [5] and in [8] was inactive. Besides, the figures for the Potency in assay [2] and in [16] were 26.6 µM (active) and 9.44 µM (active), respectively. Further, the Potency entry in [4], in assay [6], in assay [7], in assay [10], in assay [11] and in assay [12] was “inactive” throughout. Moreover, in [13], the Potency entry is “inactive”.

For the compound `CC(C)CC#N`, the outcome in assay [1], in [5], in [8] and in assay [18] was inactive. Besides, the Potency entry in assay [2], in [3], in assay [4], in assay [17], in assay [10] and in assay [16] was “inactive” throughout. The Potency entry in assay [11], in [12], in assay [19], in [20], in assay [13] and in assay [14] was “inactive” each time. For the same compound, the Potency in assay [7] was 27.9 µM (active).

With `CCOC(=O)C(c1c(O)c2ccccc2oc1=O)c1c(O)c2ccccc2oc1=O`, the result in [1], in assay [5] and in assay [8] was inactive. In addition, the Potency result in assay [2], in [3], in assay [4], in assay [10], in assay [11] and in [19] was “inactive” in each case. For the same compound, in assay [14], the Potency result is “inactive”.

Turning to `COc1ncc(F)c2nc(S(=O)(=O)Nc3c(F)cccc3F)nn12`, the outcome in [1], in [5], in assay [8] and in assay [18] was inactive. For the same compound, the Potency entry in assay [2], in assay [3], in assay [4], in assay [6], in [7] and in [17] was “inactive” each time. Moreover, the Potency entry in assay [9], in [10], in assay [16], in assay [11], in assay [12] and in [19] was “inactive” each time. The Potency entry in assay [20], in assay [13] and in assay [14] was “inactive” throughout.

With `Nc1ccccc1Cl`, the result in [1], in assay [5] and in assay [8] was inactive. Further, the Potency result in assay [2], in [3], in assay [6], in assay [7], in assay [17] and in assay [9] was “inactive” in each case. In addition, the Potency entry in assay [10], in [16], in [11], in [12], in [19] and in [20] was “inactive” throughout. In addition, the Potency result in [13] and in assay [14] was “inactive” in each case.

Consider `CCC(=O)C(CCN(C)C)(c1ccccc1)c1ccccc1`, for which the result in assay [1], in [5] and in assay [8] was inactive. The Potency result in [2], in assay [3], in assay [4], in [6], in [7] and in [10] was “inactive” each time. For the same compound, the Potency result in assay [16], in assay [11], in [12] and in [14] was “inactive” in each case.

For the compound `CNC(=O)Oc1ccccc1C1OCCO1`, the result in assay [1], in assay [5], in assay [8] and in assay [18] was inactive. Moreover, the Potency entry in assay [2], in assay [3], in assay [4], in assay [6], in [7] and in assay [17] was “inactive” each time. Also, the Potency result in assay [9], in assay [10], in assay [16], in assay [11], in assay [12] and in assay [14] was “inactive” throughout.
